Growth inhibition, inhibition and outcome data for 20 compounds are collected here from PubChem BioAssay.

A number with no mark means an inactive call. For some of these results: Potency and affinity values are given separately. Active and inactive are the calls of the source. Unless noted, no rule for the calls is given here.

Assay [1] in a line: antimalarial activity against Dd2 strain (AID 2302;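 active = growth inhibition above 50% at the single 2 µM test dose, taken to imply half-maximal potency below 2 µM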;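 also: 0% = DMSO untreated growth and 100% = chloroquine plus artemisinin killed control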). The settings on record: P. falciparum Dd2 in RBCs, LDH growth readout, 72 h; at 2 µM; stronger effect = higher value.
The nature of assay [2]: HepG2 cytotoxicity, primary screen, cytotoxicity control for P. falciparum antimalarial project, cell-based, ATP luminescence (AID 2303;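 active = inhibition above 50%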;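 also: 0% = DMSO wells and 100% = digitonin-killed cells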). The settings on record: HepG2 viability, 24-48 h, at 10 µM, stronger effect = higher value.
In assay [3] the target is L-lactate dehydrogenase (Plasmodium falciparum (isolate CDC / Honduras)) (UniProt Q27743). In words: PfLDH activity inhibition – cell lysate, 3D7 strain, counter-screen for P. falciparum growth inhibition project (AID 2304).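 Also: 0% = vehicle and 100% = reference inhibitor.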 The following applies: P. falciparum 3D7 crude extract, LDH APAD/NBT absorbance; at 2 µM; stronger effect = higher value.
Assay [4] can be described thus: inhibition of 3D7 malaria parasite growth – strain 3D7 (AID 2306).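 Also: 0% = DMSO wells and 100% = chloroquine plus artemisinin control wells.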 The following applies: P. falciparum 3D7 erythrocytic growth, LDH absorbance, 72 h; at 2 µM; stronger effect = higher value.
For assay [5], the target named is Calcium-dependent protein kinase 1 (Plasmodium falciparum (isolate 3D7)) (UniProt P62344). In words: PfCDPK1 kinase inhibitors, biochemical, TCAMS library (AID 1159585; cut-off not given, nearly all actives have IC50 up to about 0.98 µM;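 also: inhibitors leave more ATP so luminescence rises with inhibition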). The following applies: recombinant PfCDPK1, Kinase-Glo ATP depletion luminescence.
Assay [6] concerns the target Plasmodium falciparum protein kinase 6 (PK6, PF3D7_1337100) (UniProt Q8IDW1). Put plainly: PfPK6 kinase inhibitors, biochemical, TCAMS library (AID 1159586). The settings on record: recombinant PfPK6, Kinase-Glo ATP depletion luminescence.
For assay [7], the target named is Protein kinase 7 (PK7), Plasmodium falciparum 3D7 (PF3D7_0213400) (UniProt Q7YTF7). In words: inhibition of Plasmodium PK7 catalytic activity – biochemical, TCAMS antimalarial set, Kinase-Glo luminescence (AID 1159587). The settings on record: recombinant PfPK7, Kinase-Glo ATP depletion luminescence.
In assay [8] the target is Calcium-dependent protein kinase 4 (Plasmodium falciparum (isolate 3D7)) (UniProt Q8IBS5). In words: PfCDPK4 kinase inhibitors, biochemical, TCAMS library (AID 1159588; cut-off not given, nearly all actives have IC50 up to about 0.91 µM). The following applies: recombinant PfCDPK4, Kinase-Glo ATP depletion luminescence.
Chain of Calcium-dependent protein kinase 4 (Plasmodium falciparum (isolate 3D7)) (Q8IBS5 whole entry, looked up): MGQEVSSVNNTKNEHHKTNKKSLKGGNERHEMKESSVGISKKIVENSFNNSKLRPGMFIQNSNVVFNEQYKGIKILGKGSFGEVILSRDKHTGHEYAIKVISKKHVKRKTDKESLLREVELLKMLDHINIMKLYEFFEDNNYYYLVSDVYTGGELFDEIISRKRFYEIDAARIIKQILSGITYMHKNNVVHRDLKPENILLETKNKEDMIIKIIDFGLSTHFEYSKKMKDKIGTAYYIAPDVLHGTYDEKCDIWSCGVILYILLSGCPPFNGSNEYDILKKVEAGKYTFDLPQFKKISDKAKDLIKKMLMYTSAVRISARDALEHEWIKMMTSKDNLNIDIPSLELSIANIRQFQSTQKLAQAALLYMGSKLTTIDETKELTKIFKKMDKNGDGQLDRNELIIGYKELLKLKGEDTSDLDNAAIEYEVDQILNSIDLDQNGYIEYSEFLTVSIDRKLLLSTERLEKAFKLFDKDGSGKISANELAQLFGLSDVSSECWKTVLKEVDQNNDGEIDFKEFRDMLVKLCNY

Chain of Protein kinase 7 (PK7), Plasmodium falciparum 3D7 (PF3D7_0213400) (Q7YTF7 1-343): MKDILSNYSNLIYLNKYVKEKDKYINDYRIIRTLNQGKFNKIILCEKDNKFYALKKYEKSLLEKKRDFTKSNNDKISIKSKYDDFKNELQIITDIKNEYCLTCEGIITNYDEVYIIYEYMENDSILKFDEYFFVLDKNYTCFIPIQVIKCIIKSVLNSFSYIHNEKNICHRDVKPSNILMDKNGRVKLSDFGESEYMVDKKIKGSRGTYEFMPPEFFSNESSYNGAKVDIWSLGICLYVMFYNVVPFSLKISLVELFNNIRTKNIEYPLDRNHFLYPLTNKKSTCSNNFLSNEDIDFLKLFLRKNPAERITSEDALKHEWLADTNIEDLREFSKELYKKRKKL
Chain of L-lactate dehydrogenase (Plasmodium falciparum (isolate CDC / Honduras)) (Q27743 whole entry, looked up): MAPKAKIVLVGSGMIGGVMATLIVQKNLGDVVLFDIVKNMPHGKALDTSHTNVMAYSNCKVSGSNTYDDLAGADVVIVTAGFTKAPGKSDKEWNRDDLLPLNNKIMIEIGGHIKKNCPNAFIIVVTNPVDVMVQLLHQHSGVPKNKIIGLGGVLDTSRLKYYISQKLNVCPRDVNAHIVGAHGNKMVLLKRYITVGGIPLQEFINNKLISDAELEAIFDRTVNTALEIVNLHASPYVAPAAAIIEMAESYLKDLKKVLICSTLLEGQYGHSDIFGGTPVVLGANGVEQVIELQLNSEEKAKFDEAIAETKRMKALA
Chain of Plasmodium falciparum protein kinase 6 (PK6, PF3D7_1337100) (Q8IDW1 1-305): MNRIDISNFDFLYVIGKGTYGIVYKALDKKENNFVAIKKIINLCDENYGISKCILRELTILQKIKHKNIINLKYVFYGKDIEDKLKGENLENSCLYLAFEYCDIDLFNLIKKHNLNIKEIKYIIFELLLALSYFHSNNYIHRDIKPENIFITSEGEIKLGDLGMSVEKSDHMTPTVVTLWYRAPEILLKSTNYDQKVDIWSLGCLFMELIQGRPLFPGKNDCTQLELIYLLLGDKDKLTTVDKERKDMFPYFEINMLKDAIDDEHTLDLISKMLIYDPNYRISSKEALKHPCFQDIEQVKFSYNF
Chain of Calcium-dependent protein kinase 1 (Plasmodium falciparum (isolate 3D7)) (P62344 whole entry, looked up): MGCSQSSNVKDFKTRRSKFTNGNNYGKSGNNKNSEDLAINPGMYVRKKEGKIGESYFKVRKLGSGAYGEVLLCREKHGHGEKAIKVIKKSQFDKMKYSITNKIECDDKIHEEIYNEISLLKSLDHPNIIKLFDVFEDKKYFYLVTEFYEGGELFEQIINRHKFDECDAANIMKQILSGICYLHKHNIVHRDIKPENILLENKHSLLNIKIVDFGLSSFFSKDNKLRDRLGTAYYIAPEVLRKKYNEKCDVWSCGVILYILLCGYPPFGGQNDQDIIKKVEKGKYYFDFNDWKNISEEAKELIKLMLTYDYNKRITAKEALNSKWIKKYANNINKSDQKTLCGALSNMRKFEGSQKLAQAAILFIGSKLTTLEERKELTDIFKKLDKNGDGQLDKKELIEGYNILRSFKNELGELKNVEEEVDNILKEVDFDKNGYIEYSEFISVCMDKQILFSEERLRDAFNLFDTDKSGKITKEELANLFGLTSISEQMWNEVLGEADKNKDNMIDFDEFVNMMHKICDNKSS

In the case of `O=C(CNC(=O)c1ccc(O)cc1)Nc1cccc(-c2cccc(-c3nc4ccc(C(F)(F)F)cc4[nH]3)c2)c1`, the growth inhibition in assay [1] was 28%; in assay [4], 96% (active). The inhibition is 63% (active) in assay [2] and 5% in assay [3]. Also, the result in assay [5], in assay [6], in assay [7] and in assay [8] was inactive.
For the compound `CC(C)Oc1cc2c(cc1NS(=O)(=O)c1ccc(-c3cccs3)cc1)CCN(C)CC2`, the growth inhibition in assay [1] was 9%; in assay [4], 88% (active). Also, the inhibition in assay [2] was 9%; in assay [3], -4%. The outcome in assay [5], in assay [6], in assay [7] and in assay [8] was inactive.
With `CCCCNC(=O)[C@H](CC1CCCCC1)NC(=O)c1ccc(O)c(-c2ccc(OC)cc2)c1`, the growth inhibition is 12% in assay [1] and 89% (active) in assay [4]. The inhibition in assay [2] was -8%; in assay [3] it was 5%. Besides, the outcome in assay [5], in assay [6], in assay [7] and in assay [8] was inactive.
Take `O=C(C=Cc1ccc(F)cc1)N1CCN(S(=O)(=O)c2ccc(Cl)cc2)CC1`: the growth inhibition in assay [1] is 93% (active); in assay [4], 91% (active). Further, the inhibition in assay [2] is 10%; in assay [3] it was -2%. Also, the result in assay [5], in assay [6], in assay [7] and in assay [8] was inactive.
`C[C@H](Cc1ccc(OCCCCCOc2ccc(C[C@@H](C)NC[C@H](O)c3cccc(Cl)c3)cc2)cc1)NC[C@H](O)c1cccc(Cl)c1`: the growth inhibition was 101% (active) in assay [1] and 99% (active) in assay [4]. The results for the inhibition in assay [2] and in assay [3] were 99% (active) and -1%, respectively. Also, the result in assay [5], in assay [6], in assay [7] and in assay [8] was inactive.
On to `CN(CCCN(C)c1cc(NC(=O)c2cccc(F)c2)ccn1)Cc1cccc(O)c1`, for which the growth inhibition in assay [1] was 4%; in assay [4], 92% (active). The inhibition is -3% in assay [2] and -1% in assay [3]. Besides, the result in assay [5], in assay [6], in assay [7] and in assay [8] was inactive.
Consider `CCCC(C)Nc1nc(C)cc(NCCC(=O)Nc2ccc(OC)cc2)n1` (stereo not given), for which the growth inhibition is 2% in assay [1] and 97% (active) in assay [4]. Also, the figures for the inhibition in assay [2] and in assay [3] were 12% and -1%, respectively. Besides, the outcome in assay [5], in assay [6], in assay [7] and in assay [8] was inactive.
Turning to `Cn1cncc1CCN(Cc1ccc(-c2ccc(C(F)(F)F)cc2)cc1)C(=O)Cn1c(SCc2cccc(F)c2F)cc(=O)c2ccccc21`, the growth inhibition in assay [1] is 90% (active); in assay [4] it was 99% (active). Moreover, the inhibition in assay [2] was 24%; in assay [3], -5%. For the same compound, the result in assay [5], in assay [6], in assay [7] and in assay [8] was inactive.
On to `Cc1cc(N[C@@H](Cc2ccccc2)C(=O)NCCCOC(C)C)nc(NCC2CCCCC2)n1`, for which the growth inhibition in assay [1] is 25%; in assay [4], 94% (active). Besides, the inhibition in assay [2] is 17%; in assay [3], -4%. Further, the result in assay [5], in assay [6], in assay [7] and in assay [8] was inactive.
With `CC1(C)N=C(N)N=C(N)N1OCCCCON1C(N)=NC(N)=NC1(C)C`, the growth inhibition is 95% (active) in assay [1] and 97% (active) in assay [4]. The inhibition in assay [2] was 54% (active); in assay [3] it was 4%. For the same compound, the outcome in assay [5], in assay [6], in assay [7] and in assay [8] was inactive.
For the compound `CC1(C)N=C(N)N=C(N)N1OCCc1cccc2ccccc12`, the values for the growth inhibition in assay [1] and in assay [4] were 97% (active) and 95% (active), respectively. The inhibition is 57% (active) in assay [2] and -2% in assay [3]. Besides, the outcome in assay [5], in assay [6], in assay [7] and in assay [8] was inactive.
For the compound `Cc1cc2[nH]c(-c3ccc(C(=O)NCCCN4CCN(c5cccc(Cl)c5)CC4)s3)nc2cc1Cl`, the growth inhibition is 93% (active) in assay [1] and 100% (active) in assay [4]. Moreover, the results for the inhibition in assay [2] and in assay [3] were 7% and -1%, respectively. Further, the outcome in assay [5], in assay [6], in assay [7] and in assay [8] was inactive.
For the compound `CC(C)(Oc1c(C2CCN(CCCCNC(=O)c3ccc(-c4ccc(C#N)cc4)cc3)CC2)ccc2c1CCCC2)C(N)=O`, the figures for the growth inhibition in assay [1] and in assay [4] were 82% (active) and 100% (active), respectively. In addition, the inhibition is 34% in assay [2] and 6% in assay [3]. Also, the outcome in assay [5], in assay [6], in assay [7] and in assay [8] was inactive.
In the case of `CCCCCc1cc(OCCN(C)C)cc2c1C(=O)CC(C)(C)O2`, the growth inhibition in assay [1] was -2%; in assay [4], 98% (active). Besides, the inhibition is 5% in assay [2] and 6% in assay [3]. Besides, the outcome in assay [5], in assay [6], in assay [7] and in assay [8] was inactive.
Consider `Cc1noc(C)c1C(=O)N1CCCC(c2[nH]c3c(C)cccc3c2-c2ccncc2)C1` (stereo not given), for which the growth inhibition in assay [1] is 101% (active); in assay [4], 102% (active). The figures for the inhibition in assay [2] and in assay [3] were 16% and 6%, respectively. The result in assay [5], in assay [6], in assay [7] and in assay [8] was inactive.
In the case of `COc1ccc2nc3cc(Cl)ccc3c(NCCCCN)c2c1`, the growth inhibition in assay [1] is 62% (active); in assay [4], 101% (active). In addition, the inhibition is 52% (active) in assay [2] and 7% in assay [3]. The outcome in assay [5], in assay [6], in assay [7] and in assay [8] was inactive.
In the case of `Nc1c(Cl)cc(C(O)CNCCCCCCOCCC=C2CCOCC2)cc1Cl` (stereo not given), the growth inhibition in assay [1] was 9%; in assay [4], 100% (active). The inhibition in assay [2] is 7%; in assay [3], 0%. Moreover, the result in assay [5], in assay [6], in assay [7] and in assay [8] was inactive.
Regarding `O=c1cc(NC[C@H]2CCC[C@@H]2NCc2cc(Br)cc(Br)c2)[nH]c2ccccc12`, the values for the growth inhibition in assay [1] and in assay [4] were 45% and 101% (active), respectively. Besides, the inhibition in assay [2] was 21%; in assay [3] it was 2%. Besides, the outcome in assay [5], in assay [6], in assay [7] and in assay [8] was inactive.
On to `Oc1ccc(CCNc2nc(NCc3ccccc3-c3ccc(C(F)(F)F)cc3)nc(NC3CCNCC3)n2)cc1`, for which the growth inhibition in assay [1] is 2%; in assay [4], 97% (active). Further, the inhibition is 12% in assay [2] and 4% in assay [3]. Moreover, the outcome in assay [5], in assay [6], in assay [7] and in assay [8] was inactive.
Regarding `O=C(Nc1ccc(Cn2ncc(N3CCCNCC3)c(Cl)c2=O)cc1)Nc1cccc(C(F)(F)F)c1`, the values for the growth inhibition in assay [1] and in assay [4] were 30% and 101% (active), respectively. The results for the inhibition in assay [2] and in assay [3] were 20% and 0%, respectively. For the same compound, the result in assay [5], in assay [6], in assay [7] and in assay [8] was inactive.
